Screens as filed in PubChem.
Sampled rows, rich in hits. Any-hit rate of the full collection: about 7.6%.
RORg inh = qHTS for inhibitors of ROR gamma transcriptional activity | Nuclear receptor ROR-gamma (Mus musculus), P51450 | Drosophila S2 Gal4-RORgamma UAS-luciferase reporter, 20 h | Potency, µM (titrated, usually from 53.6 µM), for the others: top-dose activity change, negative = inhibition, hits mostly inhibitors | 5.4% of 310,000 active; also: potency is read from the fitted curve at half-maximal effect; % is scaled to controls: 0 for no effect and ±100 for the full control effect; nearly all actives have a fitted effect of over 60% in size
Target sequence (P51450 whole entry, looked up, the tested form may be a part): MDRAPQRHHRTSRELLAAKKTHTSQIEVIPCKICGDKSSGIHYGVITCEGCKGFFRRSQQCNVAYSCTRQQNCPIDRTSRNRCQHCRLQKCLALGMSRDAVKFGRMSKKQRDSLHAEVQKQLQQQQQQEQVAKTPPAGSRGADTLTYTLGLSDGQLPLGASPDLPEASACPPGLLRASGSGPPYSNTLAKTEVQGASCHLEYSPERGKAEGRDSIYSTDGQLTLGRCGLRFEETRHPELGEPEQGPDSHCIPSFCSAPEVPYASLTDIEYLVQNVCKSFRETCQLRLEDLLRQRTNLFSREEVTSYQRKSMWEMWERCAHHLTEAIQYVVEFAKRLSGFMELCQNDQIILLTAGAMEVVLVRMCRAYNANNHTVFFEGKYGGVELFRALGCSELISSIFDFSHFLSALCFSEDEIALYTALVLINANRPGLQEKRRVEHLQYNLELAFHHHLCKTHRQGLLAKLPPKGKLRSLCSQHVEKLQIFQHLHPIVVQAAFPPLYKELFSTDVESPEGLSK
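Read-out: Photinus luciferase luminescence; inhibitors lower reporter signal. Insect Schneider cells with Gal4-ROR gamma fusion under metallothionein promoter, UAS reporter; 700 uM final copper sulfate induction, 20 hr, ambient temperature.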
p53 reactivation = qHTS assay for re-activators of p53 using a Luc reporter; 0.063% of 320,000 active; AID 504706, 2011; H1299 p53-A138V BP100-luciferase reporter, luminescence, 24 h; Potency, µM (top dose mostly 92.2 µM), for the others: top-dose activity change, positive = activation, actives largely listed as activators; also: potency is read from the fitted curve at half-maximal effect; % of control where 0% means no effect; nearly all actives have a fitted effect of over 45% in size
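p53-null H1299 cells stably carrying temperature-sensitive p53-A138V and a BP100-luciferase reporter were pinned with compounds (4-point, 1:5 series) and held 24 hrs at 37 deg C. Luminescence was read 10 min after detection reagent.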
ELG1 repair inh = qHTS screen for small molecules that inhibit ELG1-dependent DNA repair in human embryonic kidney (HEK293T) cells expressing luciferase-tagged ELG1; AID 504467, 2011; 2.3% of 330,000 active; HEK293T ELG1-luciferase reporter, luminescence, 16 h; DNA damage induced by 5-fluorouridine; Potency, µM (top dose mostly 46.1 µM), for the others: top-dose activity change, negative = inhibition, usual class: inhibitors; also: potency is read from the fitted curve at half-maximal effect; % is scaled to controls: 0 for no effect and ±100 for the full control effect; nearly all actives have a fitted effect of over 55% in size
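Luminescence from the luciferase reporter, measured 30 min after ONE-Glo reagent at room temperature, was the read-out. Beforehand, 2,000 cells per well were exposed for 16 hr at 37 °C to 5-fluorouridine together with compound or vehicle.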
BRCA1 expr up = qHTS Assay to Identify Small Molecule Activators of BRCA1 Expression; MCF7-BRCA1-FFLuc reporter, luminescence, 48 h; response scale: scaled: vehicle 0%, 10 µM genistein 100%; 1.1% of 380,000 active; Potency, µM (top dose mostly 46.1 µM), inactives show at the highest dose activation, actives largely listed as activators; also: potency is read from the fitted curve at half-maximal effect; nearly all actives have a fitted effect of over 80% in size
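MCF7-BRCA1-FFLuc, 2000 cells/well; 2 h attach, 37 °C/5% CO2; compound 48 h; luciferase substrate 15 min; luminescence end-point. Norm. to genistein 10 microM max activation and DMSO; concentration-response curves fitted.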
Giardia kill = Small Molecules that selectively kill Giardia lamblia: qHTS; Giardia lamblia trophozoite viability; activity change, % at 7.66 µM, hits read low; 0.15% of 340,000 active; AID 540267, 2011; in the data active = activity change below about -80%; inconclusive = between about -30% and that limit;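 also: parasites exposed to compound for two days anaerobically before the ATP read; % is scaled to controls: 0 for no effect and ±100 for the full control effect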
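Compounds were tested on trophozoites seeded at 100 cells/well and held 48 hrs at 37 deg C anaerobically. An ATP-based luminescent kit measured the remaining live cells.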
Gal4-VP16 FLuc = VP16 counterscreen qHTS for inhibitors of ROR gamma transcriptional activity | 3.5% of 310,000 active | Potency, µM (top dose mostly 53.6 µM), without a hit: at the top dose activity, negative = inhibition, usual class: inhibitors | Drosophila S2 Gal4-VP16 UAS-luciferase, luminescence, 20 h;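 also: Gal4-VP16 expression switched on by copper sulfate through the metallothionein promoter; potency is read from the fitted curve at half-maximal effect; % is scaled to controls: 0 for no effect and ±100 for the full control effect; nearly all actives have a fitted effect of over 50% in size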
Numbers without * were called inactive; ? = inconclusive; . = no result shown; [ ] = remark or other dose. Unless noted, calls follow the shape of the dose curve; as a rule, active = well fitted curve in the direction sought with a large enough effect; inconclusive = small, poorly fitted or top-dose-only effect, or another doubt; inactive = no such curve, though single readings can be large; an effect the other way counts as inactive or inconclusive.

SMILES | RORg inh | p53 reactivation | ELG1 repair inh | BRCA1 expr up | Giardia kill | Gal4-VP16 FLuc
CCN(CC)c1ccc(/C=N/NC(=O)c2cc(C)nc3ccccc23)cc1 | 11µM* | -1% | 0% | -27% | -23 | ?
O=C(NN1S(=O)(=O)c2ccccc2S1(=O)=O)c1ccc(Br)cc1 | 18% | 3% | -1% | -18% | 8 | -4%
C/C(=N\Nc1nc2ccccc2[nH]1)c1ccc([N+](=O)[O-])cc1 | ? | -4% | 10% | 3% | 3 | -13%
c1c(CC2CCCC2)nnn1C[C@H]1CC[C@@H]([C@@H]2CC[C@H](Cn3cc(CC4CCCC4)nn3)O2)O1 | 14% | . | 5% | -2% | 4 | 2%
CS(=O)(=O)c1ccc2nc(NC(=O)c3ccccc3)sc2c1 | 11µM* | . | ? | ? | 1 | ?
O=C(Nc1ccc(OCC(=O)N2CCOCC2)cc1)c1cccc(Cl)c1 | 1% | 10% | ? | 33% | -11 | -15%
O=[N+]([O-])c1ccc(OCCCOc2cccc3cccnc23)cc1 | -18% | . | 27% | 13% | 4 | -6%
C=CCn1c(SC)nnc1-c1cccc([N+](=O)[O-])c1 | 2% | 5% | 1% | 1% | 18 | -5%
Cc1c(Cl)ccc2sc(N3CCN(C(=O)CS(=O)(=O)c4ccccc4)CC3)nc12 | . | . | . | 0% | . | .
O=[N+]([O-])c1ccc(/C=C2\C=Cc3ccccc32)cc1 | . | . | . | 42% | . | .
CCN1CCN(CCNC(=O)c2ccc(/C=C3/Sc4ccccc4N(Cc4ccccc4C)C3=O)cc2)CC1 | ? | -6% | ? | -59% | 32 | 18µM*
O=C(c1ccco1)N1CCn2c1nc1ccccc12 | ? | 28% | ? | 7.1µM* | 0 | 3%
CCCC(=O)NC(=S)Nc1ccc(N2CCN(C(=O)c3cccs3)CC2)cc1 | 7.9µM* | -5% | 16µM* | -3% | 3 | ?
O=C(O)c1cccc(COc2ccc3c(c2)CCC3)c1 | 0% | -9% | ? | -96% | -16 | 6%
COc1ccc(-n2nc(C(=O)NCC(=O)Nc3cc(OC)ccc3OC)c3ccccc3c2=O)cc1 | 15% | -5% | 13µM* | -40% | -1 | -22%
O=C(c1cccs1)N1CCc2ccccc21 | 0%[0.365 µM] | . | ? | 7.9µM* | 0 | .
Cc1cccc(C(=O)NCC(=O)NCC(c2ccco2)N2CCCCC2)c1 (configuration not stated) | . | 0% | 8% | -5% | 4 | .
CC(C)CCOc1cccc(OCC(=O)Nc2ccncc2)c1 | ? | 2% | ? | 9% | 5 | 8.9µM*
Cc1nc(NC(=O)c2ccco2)sc1-c1csc(Nc2ccc(Cl)cc2Cl)n1 | ? | -7% | 13µM* | 0% | 9 | -24%
[O-][n+]1c2ccccc2c2n1CCN=C2c1ccc(Cl)cc1 | . | ? | 20% | -11% | -84* | .
CCCc1nnc(NC(=O)c2cccc(OC)c2)s1 | 7.1µM* | 17% | ? | 7.1µM* | -1 | -17%
COc1cccc(CS(=O)(=O)c2nnnn2C2CCCCC2)c1 | 1% | . | . | . | . | 0%
CC(=O)Nc1ccc(-c2cc(C(=O)O)c3cc4ccccc4cc3n2)cc1 | . | . | . | 7% | . | .
O=C(O)c1ccccc1/C=N/Nc1nc(N2CCCCC2)nc(N2CCCCC2)n1 | -25% | 5% | 8% | . | . | -1%
COc1ccccc1NC(=S)NCCc1ccc(Cl)cc1 | 1.8µM* | 7% | 3% | 9% | 15 | 7.1µM*
SMILES | RORg inh | p53 reactivation | ELG1 repair inh | BRCA1 expr up | Giardia kill | Gal4-VP16 FLuc
CC(C)C(C)(C#N)NC(=O)CSc1nc2scc(-c3ccco3)c2c(=O)n1-c1ccccc1 (configuration not stated) | 12% | -2% | ? | -26% | -2 | 6%
COc1ccc(CSCC(=O)N/N=C/c2ccccc2O)cc1 | 0.71µM* | 9% | ? | -40% | -4 | 3.2µM*
COc1ccc2c(c1)CC/C(=C/c1ccco1)C2=O | -33% | ? | ? | 3.5µM* | -11 | ?
CCOc1ccc(NC(=O)c2ccco2)c([N+](=O)[O-])c1 | 29%[10 µM] | 4.5µM* | ? | ? | 14 | -3%
C/C(=N/Nc1ccccc1C(=O)O)c1cccs1 | -18% | 15% | ? | 10µM* | -8 | 26%
O=C(NCC1CC1)Nc1ccccc1F | -14% | -2% | ? | 25% | 2 | 1%
O=C(Nc1ccc(F)c(F)c1)c1ccc(-n2cncn2)c([N+](=O)[O-])c1 | . | 4% | ? | -8% | -2 | .
CCOC(=O)c1cc2c(=O)c3cc(C)ccc3oc2nc1C | 30% | ? | ? | 11µM* | -17 | -12%
Cc1ccc(NS(=O)(=O)c2ccc3c(c2)CCC(=O)N3)cc1 | . | -4% | 16% | 10% | -20 | .
O=C(NCc1cccs1)c1cc2c(s1)CCCC2 | 14% | ? | ? | 13µM* | 3 | 20%
O=C(NNC(=S)NC1CCCCC1)c1ccc2c(c1)OCO2 | -33% | ? | ? | 73% | 14 | ?
O=C(CSc1nc2ccccc2c(=O)n1-c1ccc(Cl)cc1)N/N=C/C=C/c1ccccc1[N+](=O)[O-] | -3% | -3% | ? | -10% | 0 | 11%
COc1ccccc1/C=C/C=N/NC(=O)c1cc(-c2ccc(C)o2)[nH]n1 | 13µM* | -4% | ? | -42% | -11 | ?
Cc1ccccc1N1CC(C(=O)NC2CCCC2)CC1=O (configuration not stated) | -40% | 3% | 4% | 40% | 5 | ?
CC(C)(C)c1ccccc1OCC(=O)Nc1ncn[nH]1 | 11µM* | -6% | 3% | -11% | 1 | ?
COc1ccc(C(=O)Cc2ccccc2)cc1OC | -2% | 17% | ? | 30% | 9 | 5%
O=C(c1ccccc1)c1ccc(Cn2cc(-c3ccccc3)nn2)cc1 | ? | 28% | ? | 27% | -2 | 10µM*
